Source: PubChem BioAssay AID489036 (National Center for Advancing Translational Sciences (NCATS), 2010)
Results filed as inconclusive are left out. Where a call stands in place of a potency, no number is given. Active and inactive are the calls of the source. The call rests on the fitted dose curve; in most records, active means well fitted inhibition curve with a large enough effect; inconclusive means small, poorly fitted or top-dose-only effect, or effect the other way; inactive means flat fitted curve, though single readings scatter.

Assay: VP16 selectivity assay for inhibitors of ROR gamma transcriptional activity
Details: Drosophila Schneider Gal4-VP16 UAS-luciferase reporter, 20 h; series mostly up to 92.2 µM
Method in brief: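 Drosophila Schneider cells stably expressing a Gal4-VP16 fusion under a metallothionein promoter and a UAS-driven Photinus luciferase reporter. Compound preincubated 1 hr, copper sulfate added (700 uM final), then 20 hr at ambient temperature before luminescence read.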

Structure (SMILES)	Potency
CCOc1ccc(O)c(C(CC(=O)N2CCCC(C)C2)c2ccc3c(c2)OCO3)c1 (stereo not drawn)	inactive
COc1cc(O)c(C(CC(=O)N2CCCC(C)C2)c2ccccc2OC)c(OC)c1 (stereo not drawn)	inactive
COc1ccccc1C(CC(=O)N1C[C@H](C)C[C@H](C)C1)c1ccccc1 (stereo partly drawn)	32.3 µM (active)
C=C1Nc2c(-c3ccc(F)cc3)cnn2C(N)=C1c1ccccc1	0.288 µM (active)
Cc1ccc(C)c(/C=N/n2cc(-c3ccccc3)[nH]c2=S)c1	20.4 µM (active)
O=S(=O)(c1ccc(NC(=S)N/N=C/c2ccc(Oc3ccccc3)cc2)cc1)N1CCOCC1	2.04 µM (active)
COc1cc(O)c(C(CC(=O)N2CC(C)OC(C)C2)c2ccc3c(c2)OCO3)c(OC)c1 (stereo not drawn)	inactive
COc1cc(O)c(C(CC(=O)N2CCC[C@H](C)C2)c2ccc3c(c2)OCO3)c(OC)c1 (stereo partly drawn)	inactive
COc1ccc2nc(NNC(=O)COc3ccccc3)sc2c1	6.45 µM (active)
COc1cc(OC)c(C(CC(=O)N2CC(C)CC(C)C2)c2ccc3c(c2)OCO3)c(OC)c1 (stereo not drawn)	22.9 µM (active)
COCC1CCCCN1C(=O)c1cc(COc2ccc3ncccc3c2)on1 (stereo not drawn)	16.2 µM (active)
COc1cc(O)c(C(CC(=O)N2CCCC(CN3CCCCC3)C2)c2ccc3c(c2)OCO3)c(OC)c1 (stereo not drawn)	inactive
COCC1CCCN(C(=O)CC(c2ccc3c(c2)OCO3)c2c(O)cc(OC)cc2OC)C1 (stereo not drawn)	inactive
CCN(CC)c1ccc(/C=N/n2c(-c3ccccc3Br)n[nH]c2=S)cc1	2.04 µM (active)
COc1cc(O)c(C(CC(=O)N2CCCC(C)C2)c2ccc(OC)c(OC)c2)c(OC)c1 (stereo not drawn)	inactive
COc1cc(OC)c(C(CC(=O)N2CCCC(C)C2)c2ccc3c(c2)OCO3)c(OCc2ccccc2)c1 (stereo not drawn)	12.9 µM (active)
COc1cc(O)c(C(CC(=O)N2CCCCC2)c2ccc(C)cc2)c(OC)c1 (stereo not drawn)	inactive
COc1cc(OC)c(C(CC(=O)N2CC(C)CC(C)C2)c2ccc3c(c2)OCO3)c(OCC(N)=O)c1 (stereo not drawn)	inactive
CC1=C(\C=C/C(C)=C/C=C\C(C)=C\C(=O)O)C(C)(C)CCC1	8.48 µM (active)
CCC(=O)C1CCCN(C(=O)CC(c2ccc3c(c2)OCO3)c2c(O)cc(OC)cc2OC)C1 (stereo not drawn)	inactive
COc1cc(O)c(C(CC(=O)N2CCC(C)CC2)c2ccc(OC)c(OC)c2)c(OC)c1 (stereo not drawn)	inactive
COc1cc(O)c(C(CC(=O)N2CCCCC2)c2ccc3c(c2)OCO3)c(OC)c1 (stereo not drawn)	inactive
Cc1nn(-c2cc(C)c3ccccc3n2)c2c1C1C(C2)C1(C)C (stereo not drawn)	22.9 µM (active)
c1ccc(Cn2c(-c3ccccc3)c[n+]3c2SCCC3)cc1	45.7 µM (active)
COc1cc(O)c(C(CC(=O)N2CCC(c3ccccc3)CC2)c2ccc(OC)c(OC)c2)c(OC)c1 (stereo not drawn)	inactive
COc1ccc(C(=O)Nc2cc(-c3ccc(C)cc3)no2)cc1	inactive
Cc1cc(C)nc(-n2nc(C)cc2NC(=O)CNC(C)c2ccccc2)n1 (stereo not drawn)	18.2 µM (active)
Cc1cc(C)n(-c2nc(SCC(=O)O)c3c4c(sc3n2)CCCC4)n1	16.2 µM (active)
